# Assay results taken from the supplement of paper PMC13380429.
# Unmarked numbers belong to inactive results.
# System: Vero E6 infected with SARS-CoV-2
# Assay: inhibition of SARS-CoV-2 cytopathic effect; higher = more antiviral protection, active = above 15
# Conditions: 48 h
SMILES,inhibition of SARS-CoV-2 cytopathic effect (1 nM),inhibition of SARS-CoV-2 cytopathic effect (8.33 nM),inhibition of SARS-CoV-2 cytopathic effect (100 nM),inhibition of SARS-CoV-2 cytopathic effect (833.33 nM),inhibition of SARS-CoV-2 cytopathic effect (10000 nM)
CN1C(=O)C(Cc2c[nH]c3ccccc23)NC1=S (stereo not given) [necrostatin-1],1.27%,-1.34%,2.85%,1.03%,1.43%
O=C(N[C@H](Cc1ccccc1)C(=O)O)c1sc2cc(F)ccc2c1Cl,2.8%,1.61%,0.39%,1.13%,3.31%
CC(=O)N(CC(O)CO)c1c(I)c(C(=O)NCCO)c(I)c(C(=O)NCC(O)CO)c1I (stereo not given) [ioxilan],1.8%,0.19%,-2.31%,-1.98%,-0.58%
O=C(NCCS(=O)(=O)c1ccc(C(F)(F)F)cn1)c1ccc(Cl)cc1,4.56%,-1.99%,5.99%,1.04%,1.56%
OB1OCc2cc(Cl)ccc21,1.12%,2.29%,2.68%,2.33%,1.07%
CNC(=O)[C@H]1O[C@@H](n2cnc3c(NCc4cccc(I)c4)nc(Cl)nc32)[C@H](O)[C@@H]1O,2.28%,3.03%,4.18%,2.83%,0.99%
CC(=O)SC[C@@H](C)C(=O)N1CCC[C@H]1C(=O)N[C@@H](Cc1ccccc1)C(=O)O [alacepril],-1.69%,0.59%,0.98%,-1.33%,-0.44%
C#Cc1cccc(Nc2ncnc3cc4c(cc23)OCCOCCOCCO4)c1 [icotinib],1.1%,0.11%,-1.65%,-2.37%,-5.92%
CCOC(=O)c1ccc(OCCC2CCN(c3ccc(C)nn3)CC2)cc1 [pirodavir],2.32%,1.72%,0.34%,1.49%,-2.18%
C#C[C@]1(O)CC[C@H]2[C@@H]3CCc4cc(O)ccc4[C@H]3CC[C@@]21C,0.97%,0.51%,6.67%,3.6%,7.74%
Cc1ccc2c(Cl)cc(Cl)c(O)c2n1 [chlorquinaldol],-1.39%,-0.32%,-1.09%,-1.86%,0.43%
C[C@@]1(CO)[C@H](O)CC[C@@]2(C)[C@H]1CC[C@H]1C[C@@H]3C[C@@]12CC[C@]3(O)CO [aphidicolin],-5.87%,-3.68%,-2.81%,-0.76%,-2.66%
NS(=O)(=O)c1ccc(-n2nc(C(F)(F)F)cc2-c2ccc(Cl)cc2)cc1,1.27%,3.82%,-2.22%,-0.43%,-0.38%
O=C(CCCCCN1C(=O)c2cccc3cccc(c23)C1=O)NO [scriptaid],4.82%,3.4%,-3.14%,-13.6%,-24.8%
CC(=O)c1ccc2c(c1)N(CCCN1CCN(CCO)CC1)c1ccccc1S2 [acetophenazine],1.65%,1.77%,2.3%,2.47%,2.15%
CC[C@@]1(O)C(=O)OCc2c1cc1n(c2=O)Cc2cc3c(CN(C)C)c(O)ccc3nc2-1 [topotecan],0.54%,1.66%,-1.53%,-6.88%,-15.3%
Cc1cccc(C(=O)NCN2CCN(c3ccccc3C#N)CC2)c1,-2.23%,0.9%,-0.16%,0.2%,0.79%
CCC[C@@]1(CCc2ccccc2)CC(O)=C([C@H](CC)c2cccc(NS(=O)(=O)c3ccc(C(F)(F)F)cn3)c2)C(=O)O1 [tipranavir],-0.16%,4.7%,1.56%,0.71%,4.99%
O=C(O)CCc1ccc(NCc2cccc(Oc3ccccc3)c2)cc1,1.33%,-1.1%,-1.51%,-0.16%,-0.27%
CC(C)(C)Cn1c(N)nc2ccc(-c3[nH]c(C(C)(C)C)nc3-c3ccc(F)cc3)nc21,2.2%,-0.57%,-1.43%,11.8%,55.2% (active)
